# Data published in PubChem BioAssay (NCI).
# Where “and” joins values, the source holds several entries; their conditions need not be identical. Identical values can stand only once. About 83,000 compounds went through this panel and 20% of them were active in at least one assay; those are over-represented in the sample as a whole.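 Note: values are percent growth. 100 is the growth of untreated cells, values between 100 and 0 indicate rising inhibition; between -100 and 0 indicates cell death.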 Calls of active or inactive are those of the source.
# System: COLO 205 colon
# Assay: NCI-60 one-dose screen, 48 h (100 = growth as untreated, 0 = no growth, -100 = all killed)
# Settings: 10 µM
# Experimental: Cells are grown in 96 well plates and exposed to the test compound for 48 hours. Compounds are tested at a single concentration, which is 10^-5 M for most compounds. The reported endpoint is percent growth (GI% or GIPRCNT), where numbers from 0 - 100% represent growth inhibition, and numbers from -100% - 0 represent cell death. For example, a value of 40 represents 60% growth inhibition. A value of 0 means no net growth occurred over the course of the experiment. A value of -40 indicates 40% of cells at the beginning of the experiment died by the end of the experiment. A value of -100 means all cells are dead at the end of the experiment.
# NCI-60 Human Tumor Cell Lines Screen was performed using the standard one-dose NCI protocol, which is described in more detail at https://dtp.cancer.gov/discovery_development/nci-60/default.htm.
# Compounds with GIPRCNT values below 10 were considered active. Activity score was based on GIPRCNT using the following formula: […]
# Score is 0 for GIPRCNT values of 100 or above, 50 for GIPRCNT values of 0, and 100 for GIPRCNT values of -100.
row,SMILES,growth
1,CS/C(=C\c1ccc(C(=O)c2ccc(C)cc2)n1C)S(C)=O (stereo not given),126% (inactive)
2,O=c1ccn2c(n1)OC1CC2OC1COC(c1ccccc1)(c1ccccc1)c1ccccc1 (stereo not given),112% (inactive)

# Same assay, conditions: 10 µM unless noted
row,SMILES,growth
1,COc1cc(C2c3cc4c(cc3C(OC(=O)C[n+]3ccccc3)C3COC(=O)C23)OCO4)cc(OC)c1OC (stereo not given),-56.3% (active)
2,O=C(Nc1ccccc1)OCC(CN1CCCCC1)OC(=O)Nc1ccccc1 (stereo not given),98% (inactive)
3,Nc1ccc(Cl)c(S(=O)(=O)O)c1,111% (inactive)
4,NCCSSC/C=C\CSSCCN,113% (inactive)
5,COc1ccc(CCN=Cc2ccc(Cl)cc2)cc1OC,108% (inactive)
6,CC(=O)/C(N=Nc1ccc(S(=O)(=O)c2ccc(N=N/C(C(C)=O)=C(/C)O)cc2)cc1)=C(\C)O,113% (inactive)
7,O=C1C(=O)c2ccccc2C(O)=C1CC=C(Cl)Cl,57.1% (inactive) and 57.7% (inactive)
8,OC(CC(c1ccccc1)c1cccc2ccccc12)(c1ccccc1)c1ccccc1 (stereo not given),90.3% (inactive) and 92.4% (inactive)
9,CC1CCC(=O)N1c1ccc(N)cc1 (stereo not given),104% (inactive)
10,Clc1ccc2sc(-c3ccccc3)nc2c1,115% (inactive)
11,O=C(O)C(Cc1ccc(OS(=O)(=O)Cc2ccccc2)cc1)NS(=O)(=O)Cc1ccccc1 (stereo not given),114% (inactive)
12,CCCCC/C(C)=N\NC(N)=S,92.8% (inactive)
13,Cc1ccc(C(=O)c2ccc(C)cc2)cc1,99.7% (inactive)
14,Nc1ccccc1SC(CC(=O)c1ccccc1)c1cccc([N+](=O)[O-])c1 (stereo not given),102% (inactive) and 109% (inactive)
15,Cc1cc(=NO)cc(C)n1O,113% (inactive)
16,CS(=O)(=O)OCC1NC(=O)C(COS(C)(=O)=O)NC1=O (stereo not given),128% (inactive) and 135% (inactive)
17,CCC(=O)Oc1ccc(OCc2ccccc2)cc1,124% (inactive) and 113% (inactive)
18,CC1(C)OC(=O)C(=Cc2ccc(C#N)cc2)C(=O)O1,103% (inactive) and 105% (inactive)

row,SMILES,growth
1,CC1=CC(=O)C=CC1=Nc1ccc(N(C)C)cc1,71.1% (inactive) and -30.2% (active)
2,OCCCc1ccccc1,94.1% (inactive)
3,NC(=O)Cc1nc(O)cc(=O)[nH]1,108% (inactive)
4,C/C(=C\c1ccccc1)C(O)C(=O)c1nc2ccc([N+](=O)[O-])cc2[nH]c1=O (stereo not given),111% (inactive)
5,CCOC(=O)C1=CC(=O)CC(C)(C)O1,105% (inactive) and 111% (inactive)
6,COc1ccc(CCNC(=S)NN)cc1OC,112% (inactive)
7,CC1=CC(=O)c2cccc(NC3=NCCO3)c21,102% (inactive)
8,COc1ccc(CCn2cnn3c(=O)c4ccccc4nc3c2=O)cc1OC,104% (inactive) and 117% (inactive)
9,O=[N+]([O-])c1ccc(NC(c2ccccc2)c2ccc3cccnc3c2O)cc1 (stereo not given),30.3% (inactive)
10,O=c1[nH]nnc2cc(Cl)ccc12,112% (inactive) and 117% (inactive)
11,C#CCOC(=O)C(N)CS (stereo not given),106% (inactive)
12,CC(C)(C(=O)c1cccnc1)c1cccnc1,113% (inactive) and 117% (inactive)
13,CN(C=O)c1ccccc1,101% (inactive)
14,N#Cc1c(N)nc2c(c(-c3ccc(Cl)cc3)nn2-c2ccccc2)c1C#N,117% [100 µM] (inactive)
15,COc1ccc(/C=N/Nc2nc3ccccc3s2)cc1,84.1% (inactive)
16,Cc1cc2ccccc2c2cc3ccccc3cc12,79.4% (inactive)
17,C/C(CC(C)C)=N/NC(N)=S,102% (inactive)
18,CCNCc1ccccc1,107% (inactive)

# Same assay, conditions: 100 µM
row,SMILES,growth
1,CS/C(=C\c1ccc(C(=O)c2ccc(C)cc2)n1C)S(C)=O (stereo not given),93.5% (inactive)
2,O=c1ccn2c(n1)OC1CC2OC1COC(c1ccccc1)(c1ccccc1)c1ccccc1 (stereo not given),115% (inactive)
